Screening data as filed in PubChem.
SRC3 inh: inhibitors of human steroid receptor coactivator 3 (SRC3) | Q9Y6Q9 | HEK293 GAL4-SRC3 luciferase reporter, luminescence | inhibition, % at 3.6 µM | hit rate 0.17% among 360,000;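 active means inhibition above a per-campaign cutoff, the mean of all compounds plus 3 SD, cut at about 60% in these data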;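 further: 0% = DMSO-treated cells and 100% = gossypol-treated cells at 36 µM; higher means less SRC3-driven luciferase light from the GAL4 reporter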
SRC1 inh: inhibitors of human steroid receptor coactivator 1 (SRC1); inhibition, % at 3.6 µM; hit rate 0.12% among 360,000; HEK293 GAL4-SRC1 luciferase reporter, luminescence; Q15788;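 active means inhibition above the campaign mean plus 3 SD, with each screening campaign given its own cutoff, cut at about 60% in these data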;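 further: 0% = DMSO treated cells and 100% = gossypol at 36 µM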
NR5A2 inv ag: NR5A2 inverse agonism in reporter assay | O00482 | HEK293T StAR-luciferase reporter, LRH-1 transfected, 24 h | inhibition, % at 3.6 µM | hit rate 0.13% among 360,000;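 active means inhibition above the mean inhibition of all tested compounds plus 3 SD, cut at about 73% in these data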;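 further: 0% = DMSO wells and 100% = reporter-only cells lacking LRH-1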
Target sequence (O00482 whole entry, looked up): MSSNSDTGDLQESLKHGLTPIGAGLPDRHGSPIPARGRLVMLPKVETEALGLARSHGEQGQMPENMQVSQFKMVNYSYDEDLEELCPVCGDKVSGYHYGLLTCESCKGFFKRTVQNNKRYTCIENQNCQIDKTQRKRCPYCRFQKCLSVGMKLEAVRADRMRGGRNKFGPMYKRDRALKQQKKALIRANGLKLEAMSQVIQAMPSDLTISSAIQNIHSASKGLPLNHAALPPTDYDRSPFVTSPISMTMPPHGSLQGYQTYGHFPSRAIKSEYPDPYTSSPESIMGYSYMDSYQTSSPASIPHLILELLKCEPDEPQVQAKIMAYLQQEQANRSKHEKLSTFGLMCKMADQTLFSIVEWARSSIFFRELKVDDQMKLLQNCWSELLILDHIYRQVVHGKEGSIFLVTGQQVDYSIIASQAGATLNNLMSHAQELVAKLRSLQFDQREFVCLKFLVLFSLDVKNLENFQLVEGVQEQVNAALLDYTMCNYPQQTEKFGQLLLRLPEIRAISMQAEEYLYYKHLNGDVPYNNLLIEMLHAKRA
NCOA2 inhibitor: human SRC2 (NCOA2) inhibition; hit rate 0.17% among 370,000; inhibition, % at 9 µM; Q15596; HEK293 GAL4-SRC2 luciferase reporter, luminescence;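 active means inhibition above the mean inhibition of all tested compounds plus 3 SD, set per campaign, cut at about 52% in these data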;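 further: 0% = DMSO treated cells and 100% = cells given Gossypol at 36 µM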
COUP-TFII inh: NR2F2 (human) inhibition, primary screen; P24468; HEK293T NGFI-A luciferase reporter, luminescence; inhibition, % at 8.6 µM; hit rate 0.7% among 370,000; AID 686940;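 active means inhibition above a per-plate cutoff, mean inhibition of test wells between control levels plus 3 SD, cut at about 38% in these data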;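 further: cells cotransfected with COUP-TFII expression vector driving the NGFI-A reporter; 0% = median of COUP-TF2 test wells and 100% = reporter-only cells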
Gal4-VP16 ctr: inhibits VP16 reporter, flagging COUP-TFII antagonist hits. shares compounds with COUP-TFII inh. HEK293 Gal4-VP16 luciferase reporter, luminescence. hit rate 25% among 2,500. AID 687007. inhibition, % at 8.5 µM; in the data active means inhibition above about 13%
NR2F2 inh conf: COUP-TFII (NR2F2) inhibition, confirmation assay; AID 687008; hit rate 45% among 2,500; HEK293 NGFI-A luciferase reporter, luminescence; inhibition, % at 8.5 µM; shares compounds with COUP-TFII inh;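 active means mean inhibition over three repeats above a set limit taken from the earlier primary screen, cut at about 38% in these data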;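 further: 100% = cells given the luciferase reporter alone without the COUP-TF2 vector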
Numbers without * were called inactive. Hits are enriched below; roughly 0.81% of the tested compounds scored in any of these assays.

`COc1ccc(Cc2nc3ccc(C(=O)N4CCCC4)cc3o2)cc1OC` gave SRC3 inh -26, SRC1 inh -29, NR5A2 inv ag 1, NCOA2 inhibitor -11 and COUP-TFII inh 16.
CCN(C1CCCCC1)S(=O)(=O)c1ccc(S(=O)(=O)NCc2ccncc2)cc1 was read as SRC3 inh 7, SRC1 inh 10, NR5A2 inv ag 22, NCOA2 inhibitor 2, COUP-TFII inh 55*, Gal4-VP16 ctr 1 and NR2F2 inh conf 32.
Screening CC(=O)Nc1ccc(S(=O)(=O)N2CCN=C2SCc2ccc([N+](=O)[O-])cc2)cc1 returned SRC3 inh 27, SRC1 inh 13, NR5A2 inv ag 21, NCOA2 inhibitor 16, COUP-TFII inh 48*, Gal4-VP16 ctr 1 and NR2F2 inh conf 22.
CCOC(=O)c1c(C)nn(-c2ccc(NC(=O)/C=C/C(=O)O)cc2)c1C was read as SRC3 inh 51, SRC1 inh -65, NR5A2 inv ag 39, NCOA2 inhibitor 61*, COUP-TFII inh 65*, Gal4-VP16 ctr 36* and NR2F2 inh conf 15.
`C=CC(=O)N1C/C(=C/c2ccccc2)C(=O)/C(=C\c2ccccc2)C1` gave SRC3 inh -164, SRC1 inh inactive, NR5A2 inv ag 70, NCOA2 inhibitor 67*, COUP-TFII inh 98*, Gal4-VP16 ctr 71* and NR2F2 inh conf 101*.
For Cc1cc(N2CCCC2)ccc1NC(=O)COc1cccc(C(F)(F)F)c1 the results were SRC3 inh 21, SRC1 inh 23, NR5A2 inv ag 24, NCOA2 inhibitor 18, COUP-TFII inh 40*, Gal4-VP16 ctr 6 and NR2F2 inh conf 35.
COc1cccc(C2=NOC(C(=O)Nc3ccc(OC)c(OC)c3)C2)c1 (centres undefined) was read as SRC3 inh 12, SRC1 inh -14, NR5A2 inv ag -3, NCOA2 inhibitor -16 and COUP-TFII inh -6.
`O=C(NC(Cc1ccccc1)C(=O)O)/C(=C\c1ccc([N+](=O)[O-])cc1)NC(=O)c1ccco1` (centres undefined) gave SRC3 inh 13, SRC1 inh 8, NR5A2 inv ag 22, NCOA2 inhibitor -5 and COUP-TFII inh -9.
For CCOc1cc(/C=C2\CN(C)C/C(=C\c3ccc(O)c(OCC)c3)C2=O)ccc1O the results were SRC3 inh 54, SRC1 inh 33, NR5A2 inv ag 25, NCOA2 inhibitor 21, COUP-TFII inh 78*, Gal4-VP16 ctr 57* and NR2F2 inh conf 82*.
O=[N+]([O-])c1ccc(CN2CCN(Cc3c[nH]c4ccccc34)CC2)cc1 was read as SRC3 inh 0, SRC1 inh 2, NR5A2 inv ag 11, NCOA2 inhibitor -13 and COUP-TFII inh -6.
Cc1nccn1CCOc1ccccc1Cl was read as SRC3 inh 4, SRC1 inh -8, NR5A2 inv ag 4, NCOA2 inhibitor -26, COUP-TFII inh 68*, Gal4-VP16 ctr 2 and NR2F2 inh conf 8.
`CCOC(=O)c1ccc2c(c1)nc(C1CCN(S(=O)(=O)c3cccs3)CC1)n2CC` gave SRC3 inh 12, SRC1 inh 2, NR5A2 inv ag 36, NCOA2 inhibitor -24 and COUP-TFII inh 17.
`CCCCNC(=O)C1(C)CCCCN1C(=O)c1ccc2c(c1)C(C)(C)CCC2(C)C` (centres undefined) gave SRC3 inh -12, SRC1 inh 25, NR5A2 inv ag 25, NCOA2 inhibitor 21, COUP-TFII inh 38*, Gal4-VP16 ctr -4 and NR2F2 inh conf 29.
Screening COc1ccccc1Oc1nc2ccccn2c(=O)c1/C=C(\C#N)C(=O)Nc1c(C)n(C)n(-c2ccccc2)c1=O returned SRC3 inh 18, SRC1 inh -15, NR5A2 inv ag 17, NCOA2 inhibitor -39 and COUP-TFII inh 3.
CCC(CO)[n+]1c(C)cc(/C=C2\Sc3ccccc3N2Cc2ccccc2)cc1C (centres undefined) was read as SRC3 inh 3, SRC1 inh 8, NR5A2 inv ag 12, NCOA2 inhibitor -22, COUP-TFII inh 85*, Gal4-VP16 ctr 22* and NR2F2 inh conf 87*.
NC(=O)c1cccc(-c2coc3c(C(=O)NCc4cccnc4)cccc23)c1 was read as SRC3 inh -19, SRC1 inh -13, NR5A2 inv ag 15, NCOA2 inhibitor -2 and COUP-TFII inh -5.
